Laboratory results: the supplement of paper PMC7156485
± gives the standard deviation of the averaged measurements.

Assays:
Details in all cases: concentration: 10 µM; 24 h
HCC1569 [1] = assay: cell number relative to DMSO (% of DMSO); higher = more cells (less growth inhibition / toxicity)
Outline: (§1)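 Using 384-well plates with 800 cells per well in RPMI plus 10% FBS, HCC1569 and TDF cells were exposed to compounds at 10 µM, in triplicate, for 24 h at 37 °C. Imaging of six fields per well at ×10 followed H1.0 and DAPI staining. The reported quantity, H1.0 nuclear intensity or cell number, is a median of replicates given as percent of the plate control, and HCC1569 values were smoothed for positional effects.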

TDF [2] = assay: as above
Outline: as §1

TDF [3] = assay: H1.0 immunofluorescence intensity relative to DMSO (% of DMSO); higher = stronger H1.0 induction, active = 120 or more
Outline: as §1

HCC1569 [4] = assay: H1.0 immunofluorescence intensity relative to DMSO (% of DMSO); higher = stronger H1.0 induction, active = 140 or more
Outline: as §1
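Wherever H1.0 immunofluorescence intensity relative to DMSO is given: TDF is a line of transformed human dermal fibroblasts of mesenchymal origin.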
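Wherever cell number relative to DMSO is given: TDF denotes transformed human dermal fibroblasts of mesenchymal origin.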

Row | Structure (SMILES) | cell number (HCC1569 [1]) | cell number (TDF [2]) | H1.0 immunofluorescence intensity (TDF [3]) | H1.0 immunofluorescence intensity (HCC1569 [4])
1 | CNCCC=C1c2ccccc2CCc2ccccc21.Cl [Nortriptyline hydrochloride] | 88.9 | 93.9 | 109 (inactive) | 117 (inactive)
2 | Nc1cc(-c2ccncc2)c[nH]c1=O [amrinone] | 99.8 | 105 | 100 (inactive) | 114 (inactive)
3 | FC(F)(F)c1ccccc1-n1ccnc1 [1-[2-(Trifluoromethyl)phenyl]imidazole] | 100 | 96 | 96.5 (inactive) | 108 (inactive)
4 | COc1ccc(C=Cc2cc(O)cc(OC3OC(CO)C(O)C(O)C3O)c2)cc1O (stereo unspecified) [Rhapontin] | 99.2 | 104 | 96 (inactive) | 83.7 (inactive)
5 | CC1OC(OC2C(Oc3cc(O)c4c(=O)cc(-c5ccc(O)cc5)oc4c3)OC(CO)C(O)C2O)C(O)C(O)C1O (stereo unspecified) [Rhoifolin] | 102 | 112 | 88.4 (inactive) | 89.9 (inactive)
6 | Cc1ncc([N+](=O)[O-])n1CC(C)O (stereo unspecified) [Secnidazole] | 102 | 96.6 | 93.5 (inactive) | 107 (inactive)
7 | N=C(N)N1CCc2ccccc2C1 [Debrisoquin] | 103 | 102 | 96 (inactive) | 96.4 (inactive)
8 | COc1ccc(-c2cc(=O)c3c(O)c(OC)c(OC)cc3o2)cc1O | 68.2 | 80.2 | 102 (inactive) | 139 (inactive)
9 | O=NN(CCCl)C(=O)NCCCl [Carmustine] | 99 | 93.9 | 95.4 (inactive) | 89.6 (inactive)
10 | CN(C)CCCC1(c2ccc(F)cc2)OCc2cc(C#N)ccc21 (stereo unspecified) [Escitalopram] | 100 | 86.1 | 98 (inactive) | 93.5 (inactive)
11 | CC12CC3CC(C)(C1)CC(N)(C3)C2.Cl [Memantine.HCl] | 94.8 | 102 | 90.8 (inactive) | 100 (inactive)
12 | CCc1ccc(CCOc2ccc(CC3SC(=O)NC3=O)cc2)nc1 (stereo unspecified) [Pioglitazone] | 102 | 105 | 94.2 (inactive) | 102 (inactive)
13 | CC(C)(C)c1onc(OCP(=O)(O)O)c1CC(N)C(=O)O (stereo unspecified) | 104 | 113 | 91.2 (inactive) | 95.1 (inactive)
14 | CC1CCCC(C)N1NC(=O)c1ccc(Cl)c(S(N)(=O)=O)c1 (stereo unspecified) [Clopamide] | 100 | 104 | 94.9 (inactive) | 104 (inactive)
15 | COc1cc(C2c3cc4c(cc3C(OC3OC5COC(C)OC5C(O)C3O)C3COC(=O)C23)OCO4)cc(OC)c1O (stereo unspecified) [Etoposide] | 74.1 ± 1.6 | 42.1 ± 4.8 | 125 (active) | 95.1 (inactive)
16 | CCCCNc1c(C(=O)OCC)c(C)nc2c1cnn2CC [Tracazolate] | 105 | 108 | 92.8 (inactive) | 107 (inactive)
17 | CC(C)CCC[C@@H](C)[C@H]1CC[C@H]2[C@@H]3CC(=O)[C@H]4C[C@@H](O)CC[C@]4(C)[C@H]3CC[C@]12C [(3beta,5alpha)-3-hydroxycholestan-6-one] | 105 | 92.5 | 98.5 (inactive) | 98.6 (inactive)
18 | COc1cc2c(cc1OC)-c1cc(=Nc3c(C)cc(C)cc3C)n(C)c(=O)n1CC2.Cl [Trequinsin hydrochloride] | 96.4 | 111 | 85 (inactive) | 101 (inactive)
19 | NC(CCCP(=O)(O)O)C(=O)O (racemic) | 103 | 105 | 94 (inactive) | 93.7 (inactive)
20 | COC(=O)C1C(O)CCC2CN3CCc4c([nH]c5ccccc45)C3CC21.Cl (stereo unspecified) | 102 ± 5.1 | 107 ± 3.6 | 91.2 (inactive) | 100 (inactive)
21 | COc1cccc(-c2cn(-c3ccc(CCN4CCC(O)CC4)cc3)c3ncnc(N)c23)c1 | 45.9 | 53.9 | 127 (active) | 177 (active)
22 | CCN(CC)C(=S)SSC(=S)N(CC)CC [Disulfiram] | 93.4 ± 1.7 | 39 ± 4.7 | 123 (active) | 116 (inactive)
23 | O=C(O)CCC(C(=O)O)N1C(=O)c2ccccc2C1=O [L-Glutamic acid, N-phthaloyl-] | 101 | 110 | 91.4 (inactive) | 105 (inactive)
24 | O=C(Nc1ncc(-c2cc(C(F)F)nn2-c2c(Cl)cccc2Cl)s1)C1CC1 | 52.3 | 9.11 | 176 (active) | 149 (active)
